In PubChem BioAssay (Tox21):
“And” between values parts separate entries of the source, which are not always exact repeats. Identical values can stand only once. Results filed as inconclusive are left out. Where a call stands in place of a potency, no number is given. A number with no mark means an inactive call. The source made the active and inactive calls. Calls follow the shape of the dose curve; as a rule, active = well fitted activation curve with a large enough effect in the repeat runs; inconclusive = weak or mixed curves; inactive = flat fitted curve, though single readings scatter.

Assay: A CellTox Green Cytotoxicity Assay to monitor cytotoxicity in HEK293 cells - 40 hour (AID 1224871); also: nearly all actives have a fitted effect of over 45% in size
Details: CellTox Green fluorescence; series mostly up to 76.8 µM
Excerpt: National Center for Advancing Translational Sciences [NCATS]
NIH Chemical Genomics Center [NCGC]
U.S. Environmental Protection Agency [EPA]
National Institutes of Environmental Health Sciences [NIEHS]
National Toxicology Program [NTP]
Cell-based models are critical for drug discovery. Determining the natural cytotoxic effects resulting from test compounds is an essential research activity. A CellTox Green Cytotoxicity Assay to monitor cytotoxicity in real time of continues cell culture during 40 hours of the compound treatment was used to screen Tox21 10K library compounds in Hek293 cells. CellTox Green Cytotoxicity Assay is a nonlytic, homogeneous, biofluorescent method to measure cytotoxicity in cell culture after experimental manipulation. The assay system uses a proprietary asymmetric cyanine dye that is excluded from viable cells but preferentially stains the dead cell's DNA. […] Viable cells produce no appreciable increases in fluorescence. Therefore, the fluorescence signal produced by the binding interaction with dead cell DNA is proportional to cytotoxicity.
The mixture of Hek293 cell suspension and reagents were dispensed at 600cells/6 ul/well in 1536-well tissue culture treated black solid bottom plates using a Multidrop dispenser. After the assay plates were incubated at a 37 C/5% CO2 incubator for 5 hours, 23 nL of compounds dissolved in DMSO, positive and negative controls was transferred to the assay plate by a pintool work station. The plates were incubated at 37 C for 40 hours. The fluorescence intensity were measured at 0h, 8h, 16h, 24h, 32h and 40h time points using ViewLux plate reader during compound treatment.
Potency is read from the fitted curve at half-maximal effect.

SMILES	Potency	cytotoxicity increase
O=C(Nc1ccccc1)Nc1cnns1	inactive	
CC(=O)NC1CCSC1=O (stereo not given)	inactive	
O=C1c2ccccc2C(=O)C1C(=O)C(c1ccccc1)c1ccccc1	inactive	
CCBr	inactive	
O=C(NC(=O)c1c(F)cccc1F)Nc1ccc(OC(F)(F)C(F)OC(F)(F)F)c(Cl)c1 (stereo not given)	inactive	
OC(c1ccc(Cl)cc1)(c1ccc(Cl)cc1)c1cccnc1	inactive	
CCOP(O)OCC	inactive	
S=C=NCc1ccccc1	55.5 µM (active)	
CNC(C)Cc1ccccc1OC (stereo not given)	inactive	
CCOc1nc(F)cc2nc(S(=O)(=O)Nc3c(Cl)cccc3Cl)nn12	inactive	
C[N+](C)(C)CCCl	inactive	
CCc1ccc(C(=O)NN(C(=O)c2cc(C)cc(C)c2)C(C)(C)C)cc1	inactive	
CN1[C@@H]2CC[C@H]1CC(OC(=O)c1cc(Cl)cc(Cl)c1)C2 (stereo not given in full)	inactive	
Nc1ccc(N=Nc2ccc(-c3ccc(N=Nc4c(S(=O)(=O)O)cc5cc(S(=O)(=O)O)c(N=Nc6ccccc6)c(O)c5c4N)cc3)cc2)c(N)c1	inactive	
N#Cc1cc(I)c(O)c(I)c1	inactive	
Brc1ccc(Oc2ccccc2)cc1	44.7 µM (active) and 21.9 µM (active)	
C=CC(=O)OCC(C)C	inactive	
O=C(O)COc1ccc(Cl)cc1	inactive	
CCCCC(CC)COP(=O)(Oc1ccccc1)Oc1ccccc1 (stereo not given)	inactive	
Clc1cccc(SC2CCNCC2)n1	inactive	

SMILES	Potency	cytotoxicity increase
CCOC(=O)[C@]1(c2ccccc2)Oc2ccccc2[C@@H]1N	inactive	
CCCCCCCCCCOC(=O)c1ccccc1C(=O)OCCCCCCCCCC	inactive	
C=COC(C)=O	inactive	
C=CCC1([C@H](C)CCC)C(=O)NC(=O)NC1=O	inactive	
Cc1c(F)c(F)c(COC(=O)C2C(/C=C(\Cl)C(F)(F)F)C2(C)C)c(F)c1F (stereo not given)	inactive	
CCOS(C)(=O)=O	inactive	
CCC(COC(=O)c1cc(OC)c(OC)c(OC)c1)(c1ccccc1)N(C)C (stereo not given)	inactive	
C=CC(=O)OC(C)(C)C	inactive	
CC(C)(C)C(O)C(Oc1ccc(Cl)cc1)n1cncn1 (stereo not given)	5.49 µM (active)	
C#CCOC(C(=O)OCCN(C)C)(c1ccccc1)c1ccccc1	inactive	
NCC(CC(=O)O)c1ccc(Cl)cc1 (stereo not given)		-18.6% [at 0.29 µM]
CCCCCCCCOC(=O)c1ccc(C(=O)OCCCCCCCC)c(C(=O)OCCCCCCCC)c1	inactive	
CC/C(=N\OC/C=C/Cl)C1=C(O)CC(C2CCOCC2)CC1=O (stereo not given)	inactive	
COc1c(C(C)(C)C)cc([N+](=O)[O-])c(C)c1[N+](=O)[O-]	inactive	
N#CCC#N	inactive	
C=CCCl	inactive	
O=Cc1ccc(Cl)cc1Cl	inactive	
O=C(C(Cl)(Cl)Cl)C(Cl)(Cl)Cl	inactive	
N#CCc1ccccc1	inactive	
COP(=S)(OC)Oc1ccc([N+](=O)[O-])cc1Cl	inactive	
